In PubChem BioAssay AID2069 (Sanford-Burnham Center for Chemical Genomics, 2009) one finds inhibition data, which are given here for 99 compounds.

Among all 1,200 compounds or so, about 210 (18%) were called active. A selection follows. Values without a mark were called inactive. Rule as the data show it: active = inhibition above about 30%; inactive = the rest.

A short description of the test: fluorescence readout artefact check – biochemical, HTRF, uHTS, artefact control for SUMOylation inhibitor project, confirmation (AID 2069). Particulars: HTRF interference counterscreen, at 35 µM, stronger effect = higher value.
`Cc1ccc(/C=C2\SC(=S)N(/N=C/c3cc([N+](=O)[O-])ccc3O)C2=O)o1`: the inhibition (in general, the change of the read-out against control, counted positive when it falls) was -7.65%.

With `NC(=O)CC(NC(=O)Cc1cccc2ccccc12)c1ccc(NC2CCCCCC2)c([N+](=O)[O-])c1` (centres undefined), the inhibition was 6.15%.

Turning to `CCOC(=O)C1=C(C)N=c2s/c(=C\c3ccc(OCC(=O)O)cc3)c(=O)n2C1c1ccc(OC(C)C)cc1` (centres undefined), the inhibition was 12.8%. The same measure for `Cc1ccc(Cn2cccc(NS(C)(=O)=O)c2=O)cc1`: -3.15%; for `O=C(N/N=C/c1ccccc1)c1ccc(CN2C(=O)c3cccc4cccc2c34)cc1`: 38.8% (active); for `CC1(OC(=O)c2cccs2)C(=O)C=C2C=C3CCCN3C=C2C1=O` (centres undefined): 7.4%. `O=[N+]([O-])c1c(NCc2ccccc2)cc(N2CCc3ccccc3C2)c2nonc12`: the inhibition is 0.75%. The figure for `CN(c1ccccc1)c1ccc(/C=C(\CCC(=O)O)c2nc3ccccc3s2)cc1[N+](=O)[O-]` is 7.85%. The same measure for `COc1c(C)oc2cc(O)ccc2c1=O`: 41% (active); for `COc1ccc(N2C3=C(CC4=C2CCCC4=O)C(=O)CCC3)cc1`: 18.1%.

Take `O=C(Cn1nnc2ccccc21)NCc1ccccc1`: the inhibition was -8.55%. The figure for `O=C(CN1C(=O)S/C(=C\c2ccccc2)C1=O)NNC(=O)c1ccccc1O` is 2.55%.

For `O=C(N/N=C/c1ccc(-c2cccc([N+](=O)[O-])c2)o1)c1ccccc1O`, the inhibition was 2.3%. The figure for `Cc1ccccc1-c1nc2cc(N)ccc2o1` is 46.2% (active). Take `COc1cccc(Cn2cccc(NC(=O)NC3CCCCC3)c2=O)c1`: the inhibition was -4.4%.

Consider `Oc1cccc(C=Nc2cccc3ccccc23)c1O`, for which the inhibition was 8.55%.

On to `CCc1ccc2c(c1)C(NC(C)=O)C(=O)N2CCN1CCOCC1` (centres undefined), for which the inhibition was 30.8% (active). In the case of `O=C1C(C2=NC(c3ccccn3)C3C(=O)N(c4ccc(Cl)cc4Cl)C(=O)C23)=C(O)c2ccccc21` (centres undefined), the inhibition is 2.95%. The same measure for `COc1cccc(C(=O)Nc2cccc(C(=O)NC3=NN(c4c(Cl)cc(Cl)cc4Cl)C(=O)C3)c2)c1`: -11.8%; for `Cc1ccc(C2=NN(C(=O)CCC(=O)O)C(c3cn(-c4ccccc4)nc3-c3ccc(C)cc3)C2)cc1` (centres undefined): 23.6%.

Regarding `COCCCNC(=O)c1c(N)n(-c2ccccc2)c2nc3ccccc3nc12`, the inhibition was 33.6% (active). The figure for `O=C(O)c1ccc(NS(=O)(=O)c2ccc3c(c2)C2C=CCC2C(c2ccccc2F)N3)cc1` (centres undefined) is 3.15%; for `C/C(CCc1ccco1)=N\NC(=O)CNc1cccc2ccccc12` it is 22.1%.

For `COc1ccc(C=Nc2cccc3ncccc23)cc1`, the inhibition is -4.65%. The same measure for `CCOc1cc2c(C#N)c(N3CCOCC3)nc(N)c2c(N)n1`: 51.2% (active). The same measure for `O=C(Nc1ccc(F)cc1)C(=O)c1c(O)[nH]c2ccc([N+](=O)[O-])cc12`: -2.85%; for `CC1=C(C#N)C(=O)NC(=O)/C1=C\c1ccc(-c2cc(C)c(C)cc2[N+](=O)[O-])o1`: 9.4%. The figure for `COc1cc(OC)c(/C=N/NC(=O)c2ccc(NC(C)=O)cc2)cc1Br` is 23.1%; for `Cc1ccccc1NC(=O)CN1C(=O)S/C(=C\c2ccc(-c3cc(C(=O)O)ccc3C)o2)C1=O` it is 28.9%; for `O=C1NC(=Nc2ccc(O)cc2)S/C1=C\C=C\c1ccco1` it is 8.5%.

With `O=c1c2cc(N3CCOCC3)ccc2[nH]c(=S)n1Cc1ccccn1`, the inhibition is 56.3% (active). The same measure for `COc1ccccc1CCNC(=O)CSc1ccc(-c2ccco2)nn1`: 14.2%; for `Nc1c(C(=O)NCc2ccco2)c2nc3ccccc3nc2n1CCc1ccc(F)cc1`: 23.6%; for `Cc1cccc(C(=O)NC2C(=O)NNC2c2ccc(Cl)cc2)c1` (centres undefined): -5.5%. The same measure for `O=c1oc(-c2cccs2)nc2sc3c(c12)CCC3`: 40.5% (active).

For the compound `COc1ccc(C2C3=C(CCCC3=O)Nc3c(-c4ccccc4)c(C)nn32)cc1` (centres undefined), the inhibition is 46.6% (active). On to `COc1cccc(/C=N/NC(=O)C(=O)N/N=C/c2cccc(OC)c2O)c1O`, for which the inhibition was 48% (active).

`CCOc1ccc(N2C(=O)c3ccc(C(=O)OCC(=O)N(CC)C4CCS(=O)(=O)C4)cc3C2=O)cc1` (centres undefined): the inhibition was -4.1%. As to `O=C(Nc1ccc2nsnc2c1)N1CCCCC1`, the inhibition is 12.4%. As for `O=C(Nc1ccc2oc(=O)ccc2c1)c1ccc(-c2cccc(Cl)c2)o1`, the inhibition is 12.1%. The same measure for `N#Cc1c(=O)c2nc(NCc3ccccc3)ncc2n2ccccc12`: 26%. The same measure for `O=C(c1ccc2c(c1)[nH]c(=S)n1c3ccccc3nc21)N1CCN(c2ncccn2)CC1`: 11.9%.

Consider `O=C(O)c1ccc(/C=N/NC(=O)c2ccc(CN3c4cccc5cccc(c45)S3(=O)=O)cc2)cc1`, for which the inhibition was 18.2%. The figure for `CSc1nnc(SCc2nc3sc(C(=O)O)c(C)c3c(=O)[nH]2)s1` is 31.2% (active).

On to `COCCCn1c(C(=O)N2CCOCC2)cc2c(=O)n3ccccc3nc21`, for which the inhibition is 52.1% (active). The same measure for `COCCNC(=S)Nc1ccc2nsnc2c1`: -1.2%; for `COCCn1c(-c2cccs2)csc1=Nc1cccnc1`: 3.35%. On to `O=C(N/N=C/c1ccc([N+](=O)[O-])o1)c1cc(-c2ccc(-c3ccccc3)cc2)nc2ccccc12`, for which the inhibition is 4.6%. The same measure for `COc1ccc(-n2c(CNc3ccc(C)cc3)nnc2SCC(=O)Nc2nc(-c3ccccc3)cs2)cc1`: -1.4%; for `COc1ccc(Cn2c(C)c(C)c(C#N)c2NC(=O)Nc2ccc(F)cc2)cc1`: 1.75%; for `O=C(/C=C/c1ccco1)NC(=S)NNC(=O)c1ccco1`: -18.9%. On to `O=C(O)c1cc(-c2ccco2)nn1-c1ccc(Cl)cc1`, for which the inhibition was 1.75%. The figure for `O=C(c1cccn2c(=O)c3cc(Cl)ccc3nc12)N1CCOCC1` is 44.6% (active). Take `Cc1cc(=O)[nH]c(SCC(=O)c2ccc(O)c(O)c2)n1`: the inhibition was 7.45%. The figure for `N#C/C(=C\c1ccc(-c2ccc([N+](=O)[O-])cc2)o1)C(=O)Nc1nc(-c2cccs2)cs1` is 0.8%; for `CCc1ccc2nc(NC(=O)c3ccc4c(=O)[nH]c(CN5CCOCC5)nc4c3)sc2c1` it is 29.9%. The figure for `COc1cccc(NC(=S)Nc2cccc3ccccc23)c1` is 2.35%. Turning to `Cc1cc(/C=N/n2c(COc3ccccc3C)nc3ccccc3c2=O)c(O)c([N+](=O)[O-])c1`, the inhibition was -15.5%.

As to `O=C(O)/C=C/c1cn(-c2ccccc2)nc1-c1cc2ccccc2o1`, the inhibition is 41.2% (active). The same measure for `O=C(CC1S/C(=N/N=C/C=C/c2ccccc2)NC1=O)Nc1ccc(Cl)c(Cl)c1` (centres undefined): -11.6%; for `CCOc1cc2c(C#N)c(N3CCCCC3)nc(N)c2c(N)n1`: 20.6%. The same measure for `S=C(NCc1ccc2c(c1)OCO2)Nc1ccc2nsnc2c1`: -0.25%; for `COC(=O)c1c(NC(=O)COC(=O)c2ccc(NC(=O)CC#N)cc2)sc2c1CCCCC2`: 4.25%; for `CC(C)N1CCC2(CC1)C(C#N)=C(N)NC(S)=C2C#N`: 33.9% (active). Regarding `COc1ccc(NC(=S)Nc2ccc3nccnc3c2)cc1`, the inhibition is 8.85%. As to `N#Cc1c2ccc(OCC(N)=O)cc2n2ccccc12`, the inhibition was 35.8% (active). The same measure for `CCOC(=O)c1c2ccc(OCC(=O)N/N=C/c3ccc(C)cc3)cc2n2ccccc12`: 19.8%; for `COc1ccc(C(=O)CSc2nnc(-c3ccco3)c(-c3ccco3)n2)cc1`: -2.15%. `O=C(/C=C\c1ccco1)c1ccc(NC(=O)c2ccco2)cc1`: the inhibition is 0.2%.

As to `NC(=O)c1sc2nc(-c3ccco3)ccc2c1N`, the inhibition is 41.8% (active). The figure for `O=C1C=C(O)c2c(O)cccc2C1=O` is -24.9%; for `O=C(CC1CS(=O)(=O)CC1CC(=O)Oc1ccccc1F)Oc1ccccc1F` (centres undefined) it is 5.6%. The same measure for `C=C(C)[C@@H]1CC[C@]2(C(=O)O)CC[C@]3(C)[C@H](CC[C@@H]4[C@@]5(C)CC[C@H](O)C(C)(C)[C@@H]5CC[C@]43C)[C@@H]12`: 5.35%; for `O=C(CNc1ccc2ccccc2c1)N/N=C/c1cc2ccccc2nc1Cl`: 2.4%. The same measure for `CCOc1ccc(C(Nc2cccnc2)c2cc(Cl)c3cccnc3c2O)cc1` (centres undefined): 14.3%.

On to `O=C(Nc1ccccc1)c1ccc2nc(-c3ccco3)c(-c3ccco3)nc2c1`, for which the inhibition is 22.8%. Consider `NS(=O)(=O)c1ccc(NC2=CC(=O)C(=O)c3ccccc32)cc1`, for which the inhibition was 9.2%. The figure for `CCc1ccc2c(c1)c1nc(C)sc1n2CC` is 0.45%; for `Cc1ccc(CSc2nnc(SCC(=O)N/N=C/c3c[nH]c4ccccc34)s2)cc1` it is -3.9%.

Regarding `Cc1ccc(-n2nc(C)c3c2OC(N)=C(C#N)C3c2ccc(C)o2)cc1` (centres undefined), the inhibition was -11.4%. The same measure for `O=C(COc1ccc2oc(-c3ccco3)cc(=O)c2c1)N1CCCCC1`: 39.8% (active); for `Cc1c(C(=O)O)c(C(=O)O)nc2ccc(N3CCOCC3)cc12`: 7.75%; for `Cc1oc2c(c(C)cc3oc(=O)c(CC(=O)NCC(=O)NCC(=O)NCC(C)O)c(C)c32)c1C` (centres undefined): 47.8% (active). The figure for `CN(C)c1cccc2c(S(=O)(=O)Nc3ccccn3)cccc12` is 20%; for `Oc1ccc(N=Cc2ccc(OCc3ccccc3)cc2)cc1` it is -5.35%; for `CC1CCN(C2=C(NS(=O)(=O)c3ccc(Br)cc3)C(=O)c3ccccc3C2=O)CC1` it is 7.4%. The figure for `Cc1cnc(C(=O)OCC(=O)c2ccc(F)cc2)cn1` is -5.75%; for `Cc1[nH][nH]c(=O)c1C(c1c(C)[nH][nH]c1=O)c1cn(Cc2cccc3ccccc23)c2ccccc12` it is -32.7%.

Regarding `CCOC(=O)c1c(CSc2ccccc2)n(C)c2cc(Br)c(OCC(O)CNC(CO)(CO)CO)cc12` (centres undefined), the inhibition is 0.05%.

Consider `CCOC(=O)c1sc(NC(=O)c2cccc(S(=O)(=O)N3CCc4ccccc43)c2)c(C#N)c1C`, for which the inhibition is -22.4%. The figure for `Cc1ccc(-c2cc(-c3ccccc3O)nc(N/N=C/c3cccnc3)n2)cc1` is 52.2% (active); for `CCCNC(=O)c1ccc2c(=O)c(O)c(-c3ccsc3)[nH]c2c1` it is 46.5% (active). The same measure for `CC1=C(C#N)C(=O)NC(=O)/C1=C/c1ccc(-c2ccc(S(N)(=O)=O)cc2)o1`: 19.2%. The same measure for `COCCNC(=S)Nc1cccc2cnccc12`: 4.9%; for `CCCc1cc(=O)oc2cc(OCC(=O)Nc3ccc(S(N)(=O)=O)cc3)ccc12`: 21.4%; for `O=C(c1cccn2c(=O)c3cc4ccccc4cc3nc12)N1CCN(c2ccccc2)CC1`: 7.35%. Turning to `Cc1cc(=O)n2[nH]c(N)c(N=Nc3ccccc3F)c2n1`, the inhibition is -14.7%. The figure for `COc1cc2c(cc1OC)C(C)=NC1(CCCCC1)C2` is 31.6% (active). The same measure for `Oc1ccc(/C=N/Nc2cc(N3CCCC3)nc(N3CCCC3)n2)cc1`: 6.25%.
